Data on 6 compounds can be found in PubChem BioAssay.

Several values for one entry are separate records, joined by “and”; a condition that tells them apart may be missing. Equal entries are not always repeated. Inconclusive results are not listed. Activity calls are given as the source filed them. Unless noted, cut-off not given; nearly all actives show AC50 up to about 26 µM.

The nature of assay [1]: growth inhibition of DIPG glioma cells, dose response, cell-based, SU-DIPG-XVII, MIPE5.0, CellTiter-Glo, qHTS (AID 1347060).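 On AC50: cells exposed to compound for 48 hours before viability readout.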 Conditions: SU-DIPG-XVII viability, CellTiter-Glo ATP luminescence. On the technique in general: Cellular ATP, detected with luciferase, serves as a proxy for viable cell number.
The nature of assay [2]: growth inhibition of DIPG glioma cells, dose response, cell-based, SU-DIPG-XIII, MIPE4.0, CellTiter-Glo, qHTS (AID 1347061; cut-off not given, nearly all actives have AC50 up to about 37 µM;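 further: cells exposed to compound for 48 hours before readout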). Particulars: SU-DIPG-XIII viability, CellTiter-Glo ATP luminescence.
The nature of assay [3]: growth inhibition of DIPG glioma cells, dose response, cell-based, JHH-DIPG-1, MIPE4.0, CellTiter-Glo, qHTS (AID 1347062; cut-off not given, nearly all actives have AC50 up to about 27 µM;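 on AC50: cells exposed to compound for two days before readout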). Conditions: JHH-DIPG-1 viability, CellTiter-Glo ATP luminescence.
A short description of assay [4]: growth inhibition of DIPG glioma cells, dose response, cell-based, SU-DIPG-IV, MIPE4.0, CellTiter-Glo, qHTS (AID 1347063; cut-off not given, nearly all actives have AC50 up to about 30 µM;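 further: compound exposure lasted 48 hours before the viability readout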). Conditions: SU-DIPG-IV viability, CellTiter-Glo ATP luminescence.
Assay [5] in a line: growth inhibition of DIPG glioma cells, dose response, cell-based, SU-DIPG-XIII, MIPE5.0, CellTiter-Glo, qHTS (AID 1347064; cut-off not given, nearly all actives have AC50 up to about 23 µM;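 on AC50: cells exposed to compound for 48 hours before the viability read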). Conditions: SU-DIPG-XIII viability, CellTiter-Glo ATP luminescence.
A short description of assay [6]: viability loss in pontine glioma line – cell-based, SU-DIPG-XXV, MIPE5.0, CellTiter-Glo, qHTS, dose response (AID 1347065).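 Further: cells exposed to compound for 48 hours before ATP readout.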 Particulars: CellTiter-Glo ATP luminescence.
A short description of assay [7]: SU-DIPG-VI glioma cell viability, MIPE4.0 library, CellTiter-Glo luminescence, qHTS (AID 1347066; cut-off not given, nearly all actives have AC50 up to about 30 µM;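 further: cells exposed to compound for 48 hours before readout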). Particulars: CellTiter-Glo ATP luminescence.
A short description of assay [8]: JHH-DIPG-1 glioma cell viability, MIPE5.0 library, CellTiter-Glo luminescence, qHTS (AID 1347067).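 Further: cells exposed to compound for 48 hours before readout.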 Conditions: JHH-DIPG-1 glioma viability, CellTiter-Glo ATP luminescence.
Assay [9] in a line: SU-DIPG-XXV glioma cell viability, MIPE5.0 library, qHTS (AID 1347068; cut-off not given, nearly all actives have IC50 up to about 30 µM;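 on IC50: cells exposed to compound for 48 hours before viability readout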). A general note: qHTS replaces the single test concentration by a dilution series.
Assay [10] is described as follows: sensitizers of A549 cells to miR-34 induction, primary screen, imaging, A549 dox-inducible miR-34, nuclei and caspase counts (AID 1347080;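 active means compounds whose cell count with miR-34 switched on is under 0.7 times the count with it off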). Conditions: A549 miR-34 inducible, Hoechst nuclei count, 48 h.
Assay [11] in a line: survival rescue of mitochondrial mutant cells in low glucose, primary screen, MELAS cybrids, Rieske KO mouse fibroblasts, CellTiter-Glo (AID 1508586;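 active means mean z-score across replicates of 1.96 or higher in either the MELAS or the Rieske mutant cell line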;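 further: z relative to plate mean and SD of compound and empty wells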).
Assay [12] is described as follows: modifiers of HSF1 nuclear foci, imaging, Selleck Cancer Library (AID 1347162; in the data active means plate-normalised HSF1 focus index below about 0.46). Particulars: human cells, at 10 µM; SSMD: measured here: HSF1 foci SSMD mean; cell count: measured here: cell number; plate-normalised HSF1 focus index: stronger effect = lower value.
The mark [13] stands for this setting: stronger effect = lower value, cell number ratio, induced over uninduced.
[14] abbreviates: measured here: relative caspase fold change +Dox/-Dox.
[15] abbreviates: measured here: total cells with miR-34 induction, stronger effect = lower value.
The mark [16] stands for this setting: measured here: total cells without miR-34 induction.
The mark [17] stands for this setting: MELAS cybrid survival, CellTiter-Glo 48 h, stronger effect = higher value.
Where [18] appears, read: Rieske KO mouse fibroblast survival, CellTiter-Glo 72 h.

The term AC50 denotes the concentration giving half of the maximal activity seen. As usually defined, the IC50 is the midpoint of a concentration-inhibition curve. For the compound `CCN(CC)Cc1ccc2cc(COC(=O)Nc3ccc(C(=O)NO)cc3)ccc2c1`, the AC50 is 5.25 µM (active) in [1]; 11.8 µM (active) in assay [2]; 2.64 µM (active) in assay [3]; 5.26 µM (active) in assay [4]; 2.63 µM (active) in assay [5]; 1.66 µM (active) in [6]. For the same compound, the AC50 is 1.66 µM (active) in [7] and 1.48 µM (active) in assay [8]. Moreover, in assay [9], the IC50 is 18.6 µM (active). Also, the fold change was 1.01 (inactive) in [10] (setting [13]) and 0.529 in assay [10] (setting [14]). Also, the cell count was found to be 1260 in assay [10] (setting [15]) and 1250 in assay [10] (setting [16]). Also, the figures for the z-score in assay [11] (setting [17]) and in [11] (setting [18]) were 1.32 (inactive) and -3.38, respectively.
As for `Cc1cccc(-c2[nH]ncc2-c2ccc3ncccc3n2)n1`, the result in assay [1], in assay [2], in [3], in assay [4], in [5] and in assay [6] was inactive. Besides, the outcome in assay [7], in assay [8] and in assay [9] was inactive. For the same compound, the fold change was 0.969 (inactive) and 0.891 (inactive) in [10] (setting [13]); 0.983 and 0.417 in assay [10] (setting [14]). Further, the cell count in [10] (setting [15]) is 9850 and 8880; in assay [10] (setting [16]) it was 10200 and 9960. Besides, the figures for the z-score in assay [11] (setting [17]) and in assay [11] (setting [18]) were -0.572 (inactive) and 0.111, respectively.
For the compound `Cc1cnc(Nc2ccc(N3CCN(C)CC3)cc2)nc1Nc1cccc(S(=O)(=O)NC(C)(C)C)c1`, the AC50 in assay [1] was 2.95 µM (active); in [2] it was 5.9 µM (active); in assay [3], 5.9 µM (active); in assay [4] it was 6.62 µM (active); in assay [5], 2.95 µM (active); in assay [6], 1.86 µM (active). Further, the AC50 was 14.8 µM (active) in assay [7] and 2.95 µM (active) in assay [8]. Further, the IC50 in assay [9] was 4.68 µM (active). Moreover, the fold change in assay [10] (setting [13]) was 1.22 (inactive); in assay [10] (setting [14]), 0.413. Further, the figures for the cell count in assay [10] (setting [15]) and in [10] (setting [16]) were 2300 and 1880, respectively. Besides, the z-score in assay [11] (setting [17]) was 1.59 (inactive); in [11] (setting [18]), -3.35.
As for `Cc1ccc(O)c(C(CCN(C(C)C)C(C)C)c2ccccc2)c1` (configuration not stated), the compound was called inactive in assay [1], in assay [2], in assay [3], in assay [4], in [5] and in assay [6]. For the same compound, the compound was classed as inactive in assay [7], in assay [8] and in [9]. Also, the fold change in assay [10] (setting [13]) is 0.945 (inactive) and 0.96 (inactive) and 0.87 (inactive); in assay [10] (setting [14]), 1.69 and 0.719 and 5.48. Also, the cell count is 8130 and 7320 and 11700 in assay [10] (setting [15]); 8600 and 7630 and 13400 in assay [10] (setting [16]). Also, the z-score is -0.247 (inactive) in assay [11] (setting [17]) and -0.0904 in [11] (setting [18]).
Consider `O=C(NCc1ccccc1)c1csc(Nc2ccncn2)n1`, for which the AC50 was 18.6 µM (active) in assay [1]; 20.9 µM (active) in assay [2]; 4.18 µM (active) in assay [3]; 9.35 µM (active) in assay [4]; 14.8 µM (active) in assay [5]; 16.6 µM (active) in assay [6]. Further, the AC50 in [7] and in [8] was 16.6 µM (active) in each case. Further, the IC50 in [9] is 23.5 µM (active). The fold change was 0.918 (inactive) in assay [10] (setting [13]) and 0.977 in assay [10] (setting [14]). The cell count in assay [10] (setting [15]) stood at 4990; in assay [10] (setting [16]) it was 5440. Also, the z-score in [11] (setting [17]) was -0.235 (inactive); in assay [11] (setting [18]) it was -0.0999.
In the case of `CC(C)c1ccc(Cn2ccc3c4c(N)nc(NC5CC5)nc4ccc32)cc1`, the AC50 in [1] was 2.63 µM (active); in assay [2], 20.9 µM (active); in assay [3] it was 4.69 µM (active); in assay [4] it was 4.18 µM (active); in [5], 6.61 µM (active); in [6], 2.63 µM (active). Moreover, the results for the AC50 in [7] and in [8] were 18.7 µM (active) and 5.25 µM (active), respectively. Further, the IC50 in assay [9] is 3.72 µM (active). In assay [12], this compound displayed an SSMD of -7.04. Moreover, the cell count in [12] was determined as 3190. Besides, the plate-normalised HSF1 focus index in assay [12] was 0.581 (inactive).
